Bioassay records deposited in PubChem BioAssay by several laboratories.
An excerpt weighted towards active compounds, which were near 5.9% of everything screened.
PRMT1 inh – PRMT1 (human) inhibition, primary screen | 370,000 tested, 1.3% active | Q99873 | AID 652257 | recombinant PRMT1, activity-based probe fluorescence polarization | inhibition, % at 2.79 µM;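 active = inhibition above about 21% made by adding two undisclosed values, limit read from the data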
ABHD5 PLIN5 PPI – blocks binding of human ABHD5 to perilipin-5. inhibition, % at 4 µM. Split G. princeps luciferase complementation, luminescence, 4 h. 360,000 tested, 0.78% active. AID 602281;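 active = inhibition above the mean inhibition across every tested compound plus 3 SD, cut at about 22% in these data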;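 note: 0% = DMSO only wells and the 100% control is not disclosed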
Target sequence (Q00G26 whole entry, looked up): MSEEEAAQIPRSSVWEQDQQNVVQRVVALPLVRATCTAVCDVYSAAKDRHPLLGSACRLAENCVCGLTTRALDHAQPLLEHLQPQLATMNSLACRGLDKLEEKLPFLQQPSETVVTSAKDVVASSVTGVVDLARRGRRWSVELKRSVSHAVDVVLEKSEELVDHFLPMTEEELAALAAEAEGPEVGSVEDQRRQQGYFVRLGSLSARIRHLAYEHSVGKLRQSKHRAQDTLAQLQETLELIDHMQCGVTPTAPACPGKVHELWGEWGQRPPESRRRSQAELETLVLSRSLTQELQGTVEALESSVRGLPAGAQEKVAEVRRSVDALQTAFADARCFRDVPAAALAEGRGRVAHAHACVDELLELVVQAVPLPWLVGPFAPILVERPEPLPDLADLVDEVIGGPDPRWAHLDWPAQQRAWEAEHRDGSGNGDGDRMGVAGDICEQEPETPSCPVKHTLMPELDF
Target sequence (Q8WTS1 whole entry, looked up): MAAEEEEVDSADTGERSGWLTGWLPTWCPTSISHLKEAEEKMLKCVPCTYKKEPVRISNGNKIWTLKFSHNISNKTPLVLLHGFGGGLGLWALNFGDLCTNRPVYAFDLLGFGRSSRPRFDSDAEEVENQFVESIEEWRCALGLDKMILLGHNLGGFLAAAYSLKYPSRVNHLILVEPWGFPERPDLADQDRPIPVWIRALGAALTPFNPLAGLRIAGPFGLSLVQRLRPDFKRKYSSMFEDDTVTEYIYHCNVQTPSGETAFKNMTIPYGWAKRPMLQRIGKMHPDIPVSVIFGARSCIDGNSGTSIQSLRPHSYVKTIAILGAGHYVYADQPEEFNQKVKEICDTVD
Rtt109 Vps75 – inhibitors of Candida albicans Rtt109/Vps75 histone acetyltransferase; 330,000 tested, 0.16% active; purified Rtt109/Vps75, ThioGlo CoA-SH fluorescence, 4 h; Q5AAJ8; AID 540336; inhibition, % at 34.9 µM;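 active = inhibition of at least 50% in every replicate; inconclusive = best replicate reaches 50% inhibition but some replicates fall short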
rCAG RNA binder – molecules binding r(CAG) RNA repeats; 370,000 tested, 1.3% active; r(CAG) RNA repeat, TO-PRO-1 dye displacement fluorescence; inhibition, % at 3 µM;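 active = inhibition above the plate cutoff, the mean of all test compounds on that plate plus 3 SD, cut at about 35% in these data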;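 note: 0% = DMSO alone and 100% = 100 µM mitoxantrone as full dye displacement; higher means more dye released from RNA so lower well fluorescence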
ALR H2O2 inh – human ALR oxidase inhibition via reduced H2O2. P55789. purified ALR, DTT oxidation, H2O2 HRP-luminol luminescence. inhibition, % (no concentration beside the values). 290,000 tested, 3.8% active. AID 485317;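 active = mean replicate inhibition above about 79%, with every replicate also reaching it, limit read from the data; inconclusive = only one of the two criteria met; inactive = mean below limit and not every replicate reaching it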
LANA-H2B inh – blocks KSHV LANA binding to histone H2A/H2B | Q9QR71 | cell-free LANA-H2A/H2B peptide, fluorescence polarization | inhibition, % (concentration not given with the values) | 320,000 tested, 0.6% active | AID 2629; in the data active = inhibition mostly above about 10%, no sharp cut-off; inactive = mostly below about 6.7%
Numbers without * were called inactive; ? = inconclusive; . = not tested or not shown.

SMILES	PRMT1 inh	ABHD5 PLIN5 PPI	Rtt109 Vps75	rCAG RNA binder	ALR H2O2 inh	LANA-H2B inh
CC(Oc1ccc(Br)cc1)C(=O)N(C)CC(=O)Nc1ccc(N2CCOCC2)cc1 (stereo not given)	5.2	10.5	-3.1	-1.3	98.7*	1.5
CCOc1ccc(N(CC(=O)Nc2c(C)n(C)n(-c3ccccc3)c2=O)S(=O)(=O)c2cc(OC)ccc2OC)cc1	3.5	.	.	8.2	.	.
Cc1cccc(-c2cccc3c4c([nH]c23)[C@@H]2C[C@H](N(C)C(=O)c3ccccc3C)[C@H]([C@H](C)O)CN2CC4)c1	-6.6	.	.	4.0	.	.
N=c1c(C(=O)NCc2ccco2)cc2c(=O)n3ccccc3nc2n1C1CCCC1	3.8	22.7*	-73.2	4.2	-1.1	1.2
Fc1cnc(Cl)nc1N1CCN(c2ccccc2)CC1	-2.5	2.1	-10.4	-4.1	98.8*	1.4
CCC[C@H]1[C@@H](N)CC[C@@]23CCCN2C(=O)CCC[C@@H]13	-2.5	.	.	.	.	.
CC(=O)NC(C)(c1ccccc1)c1nc(-c2ccc(F)c(Cl)c2)cs1 (stereo not given)	-0.9	-0.9	.	2.6	.	.
Cc1ccc(NCc2nnc(SCC(=O)Nc3ncc(C)s3)n2Cc2ccco2)c(C)c1	-0.3	-1.8	1.8	-3.4	98.4*	-2.1
COc1cc(OC)nc(-n2ncc(Br)c(Br)c2=O)n1	4.5	13.3	-3.7	0.3	92.0*	7.4
CCOc1ccc(-c2nc(CSCC(=O)NCc3ccco3)c(C)o2)cc1	-2.8	3.7	1.6	-4.5	97.6*	0.0
O=C(c1cc2c(c(-c3cccc(-c4ccncc4)c3)n1)[C@@H](CCO)N(C(=O)c1ccc3c(c1)OCO3)C2)N1CCOCC1	-1.9	-7.9	.	4.1	.	.
O=C(NNc1ccccc1)C(CCO)C(=O)NNc1ccccc1	2.2	1.9	-0.7	-0.3	97.9*	-0.5
COc1ccccc1N1CCN(CCN(C(=O)c2ccc(F)cc2)c2ccccn2)CC1	5.5	1.2	4.2	-2.1	94.3*	0.3
S=c1[nH]nc(C2CCCCC2)n1/N=C/c1cccs1	7.2	-9.3	2.8	5.0	95.6*	1.0
CC1CCCCC1NC(=O)COC(=O)c1ccc2c(=O)n3c(nc2c1)CCC3 (stereo not given)	5.6	-2.7	1.8	-0.7	.	4.3
COC(=O)C1CN(CC(C)C)CCS(=O)(=O)N1Cc1ccc(C(F)(F)F)cc1 (stereo not given)	2.2	.	.	-2.5	.	.
CC(C)(C)C1CCC(=NNc2nc3ccccc3[nH]2)CC1 (stereo not given)	5.3	-9.8	19.0	5.1	98.0*	-1.7
O=C(Nc1c(F)c(F)c(F)c(F)c1F)OC[C@@H]1CSCCS(=O)(=O)N1	-2.4	.	.	1.4	.	.
Cc1sc2nc(-c3cccnc3)[nH]c(=O)c2c1-c1ccccc1	22.8*	-2.1	-1.2	3.0	-2.4	-1.7
COc1ccccc1N1CCN(CCN(C(=O)C2CCCCC2)c2ccccn2)CC1	6.5	1.4	-20.9	-1.6	97.1*	-4.7
O=C(Nc1ccc(C(O)(C(F)(F)F)C(F)(F)F)cc1)c1ccc(Cl)cc1	2.9	.	.	.	.	.
CCCCC#Cc1ccccc1COC[B-](F)(F)F	-1.3	.	.	8.5	.	.
CC1CCC(NC(=O)CSc2nncn2C)CC1 (stereo not given)	0.2	5.5	4.1	3.0	1.7	0.1
CC(=O)NC1(C)CCC2CC1C(C)=NC2(C)C (stereo not given)	3.4	7.9	.	-1.1	.	.
CCOC(=O)C1=C(C)NC(=S)NC1c1ccco1 (stereo not given)	19.7	-1.9	-7.8	4.6	.	-1.2
SMILES	PRMT1 inh	ABHD5 PLIN5 PPI	Rtt109 Vps75	rCAG RNA binder	ALR H2O2 inh	LANA-H2B inh
CN1/C(=C\C(=O)COC(=O)c2ccc(O)c(O)c2)C(C)(C)c2ccccc21	3.8	.	.	11.4	98.8*	6.2
C[C@H]1[C@H](c2ccccc2)Oc2cccc(NCCc3ccccc3)c2S(=O)(=O)N1Cc1cccc(Cl)c1	0.5	.	.	8.8	.	.
CN(CC(=O)Nc1ccccc1Cl)C(=O)COC(=O)c1ccc(=O)n(Cc2ccccc2)n1	3.0	14.1	0.0	-2.1	.	.
CC(C)C(C(=O)O)N1C(=O)/C(=C/c2cccn2C)SC1=S (stereo not given)	-11.3	1.4	2.0	9.7	41.7	-16.4
CCOC(=O)C1=C(C)NC(=S)N(C(C)=O)C1c1ccc(Cl)cc1 (stereo not given)	-1.1	-3.6	62.6*	0.5	-5.0	-5.6
CCCOC(=O)C(=O)NNc1ccccc1	0.0	-0.6	-0.6	-2.1	100.2*	1.6
Cc1ccc(N2C(=O)C(CC(=O)Nc3cccc(F)c3)N(C3CC3)C2=O)cc1 (stereo not given)	0.8	-0.2	-1.3	1.1	78.5*	3.4
NC(=O)C1CCCN(Cc2c(C(=O)N3CCc4ccccc4C3)nc3ccc(Cl)cn23)C1 (stereo not given)	-0.2	4.3	-13.6	-7.1	-12.5	99.3*
CN(C)c1ccc(-c2cc([C@H]3[C@@H]4C=CCC[C@@]4(C)C(=O)N3Cc3ccccc3)ccc2F)cc1	-1.8	-3.8	0.8	11.5	.	14.4*
COCCCNC(=S)NNC(=S)Nc1ccc(OC)cc1	-6.9	-10.4	7.1	-1.6	38.4	-0.8
CS(=O)(=O)N1CCN=C1SCc1cccc(F)c1	0.3	-1.6	-8.0	-1.2	80.8*	0.3
O=C(N[C@H](Cc1ccccc1)C(=O)NCc1ccco1)[C@H]1O[C@@H](n2ccc(=O)[nH]c2=O)[C@H](O)[C@@H]1O	-0.1	.	.	0.4	.	.
COc1cccc(C2c3[nH]c4ccccc4c3C[C@H]3C(=O)N(C)CC(=O)N23)c1 (stereo not given in full)	1.1	5.0	3.4	4.2	98.2*	-5.4
CCc1nnc(NC(=O)CSc2nnc(C3CCCCC3)n2-c2cccc(Cl)c2)s1	2.6	2.2	59.2*	-5.0	-5.8	-3.6
CCc1ccc(C2CC3C(CN2S(=O)(=O)c2ccc(C)cc2)[C@@H](O)C[C@@H](c2ccc(CC)cc2)N3S(=O)(=O)c2ccc(C)cc2)cc1 (stereo not given in full)	-1.1	-5.6	.	16.1	.	.
N=C1C(c2nc(-c3ccc(Cl)cc3)cs2)=C(O)CN1CCCN1CCOCC1	0.6	20.9	-4.4	7.7	98.1*	-1.3
COc1ccc2c(c1)CCO[C@]21O[C@H](CCO)C[C@H](O)[C@H]1O	0.1	0.0	.	-1.1	.	.
CC(C)(C)Cc1nnc(NS(=O)(=O)c2ccc([N+](=O)[O-])cc2)s1	-2.2	4.5	6.3	32.7	-14.2	8.0
CCOC(=O)c1ccc2[nH]c3c(c2c1)CCCC3	-3.6	-4.3	0.8	2.2	98.3*	-23.6
O=C(O)c1ccc(-c2nc(-c3ccccc3)c(-c3cccs3)[nH]2)cc1	-0.1	-2.2	-4.9	2.6	0.4	2.7
CCC(CC)CN1CCC(CN2C(=S)NC[C@@H]2Cc2ccccc2)CC1	0.2	.	.	1.7	.	.
CC(C)N(C(N)=NC(=O)OCc1ccccc1)C(C)C	-4.0	.	.	-1.8	.	.
NC(=O)c1ccc(Cc2ncc(C(F)(F)F)cc2Cl)s1	0.5	9.8	0.2	-0.6	0.8	-4.0
COc1ccc(-n2cnc3cc(N)ccc32)cc1	0.3	2.6	1.1	3.1	98.8*	-2.7
O=C(N[C@H](C(=O)N1CCC[C@H]1C(=O)NCc1ccccc1)C1CCCCC1)c1ccc(Cl)c(Cl)c1	0.7	.	.	1.2	.	.
Clc1ccc(-n2c(SCc3cccc4ccccc34)nnc2-c2ccccn2)cc1	1.7	.	.	8.2	.	.
NS(=O)(=O)c1ccc(NC(=O)CSC2=NC(=O)C(c3ccccc3)C(=O)N2)cc1 (stereo not given)	13.5	-4.9	-5.7	2.9	99.1*	3.6
COC(=O)c1ccc(OC(=O)CCS(=O)(=O)c2ccc(C)cc2)cc1	-0.9	-3.5	2.7	-2.9	96.0*	6.5
